In test [1] the target is Lysosomal acid glucosylceramidase (Homo sapiens) (UniProt P04062). The test can be described thus: Glucocerebrosidase-p2 (AID 348; in the data active = potency below about 10 µM; note: potency is the fitted concentration of half-maximal effect). Conditions: purified GBA, blue fluorogenic substrate, 40 min. In a few lines:
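Compounds titrated from 0.6 nM upwards against 0.2 nM enzyme in pH 5.9 citric acid/KH2PO4, taurocholate, tween-20; blue fluorogenic substrate 80 uM, 40 min room temperature, stopped and read Ex 365/Em 440 for AC50.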

Test [2] in a line: AP1 Signaling Pathway (AID 357; active = well fitted curve in either direction with a large enough effect, not every such curve was filed as active;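 note: ME-180 reporter cells stimulated with EGF at its EC50 level; % is set by controls: 0 for no effect and ±100 for the full control effect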). Conditions: ME-180 AP-1-bla reporter, EGF-induced, beta-lactamase ratio, 5 h; at 7.69 µM (top of the series) unless noted. The method in brief: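 AP-1-bla ME-180 cells, Opti-MEM + 0.5% dialyzed FBS, plated overnight 37 °C. Cpd titration + EC50 EGF, 5 h 37 °C. CCF4 2.5 h RT; ex 405, em 460/530 ratio → %activity, AC50.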
Test [3] can be described thus: NFAT Signaling Pathway (AID 444; active = well fitted curve in either direction with a large enough effect, not every such curve was filed as active;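 note: carbachol stimulus at about its EC50 of 1 µM final; % is set by controls: 0 for no effect and ±100 for the full control effect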). Conditions: Jurkat NFAT-bla M1, carbachol, beta-lactamase ratio, 5 h; at 7.69 µM (top of the series) unless noted. The method in brief:
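Jurkat cells carrying an NFAT-driven β-lactamase reporter and co-transfected muscarinic M1 receptor were treated with compound plus carbachol (1 uM final, an EC50 level) for 5 h at 37 °C. CCF4 loading followed for 1 h at RT; 460/530 nm ratio gave %activity.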

Test [4] can be described thus: Stat Signaling Pathway (AID 446; active = well fitted curve in either direction with a large enough effect, not every such curve was filed as active;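 note: ME-180 cervical cancer cells given 40 pM IL-6 alongside compound; SIE-controlled beta-lactamase reporter measured as 460/530 nm FRET emission ratio; % is set by controls: 0 for no effect and ±100 for the full control effect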). The note with it: ME-180 (cervical carcinoma) SIE beta-lactamase reporter, IL-6 stimulated, 5 h; at 7.69 µM (top of the series) unless noted. In a few lines:
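ME-180 cells carrying a SIE-driven beta-lactamase reporter are stimulated with 40 pM IL-6 for 5 h at 37C in the presence of compound. The 460/530 nm FRET substrate ratio is read after 2.5 h at RT. Data are normalised to 300 pM IL-6 and to 125 nM JAK inhibitor controls.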

Test [5] deals with Glucocorticoid receptor (Homo sapiens) (UniProt P04150). The test can be described thus: GR-EFC Redistribution (AID 451; calls by dose curve; note: potency is the fitted concentration of half-maximal effect). Conditions: CHO-K1 GR-EFC translocation, beta-gal luminescence, 2 h. The method in brief: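 CHO-K1 cells stably expressing nuclear-localized β-gal enzyme acceptor and GR fused C-terminally to the enzyme donor fragment; ligand-driven nuclear translocation restores β-gal by complementation. Compounds titrated up to 46 uM final, 2 h at 37 °C; luminescence read.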

In test [6] the target is Mitogen-activated protein kinase 10 (Mus musculus) (UniProt Q61831). The test can be described thus: JNK3 AlphaScreen Assay (AID 530; active = well fitted curve in either direction with a large enough effect, not every such curve was filed as active;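 note: kinase came from lysate of stimulated human HepG2 cells; signal reports phosphorylation of biotinylated GST-cJun 1-79 at Ser73 with 10 µM ATP; % is set by controls: 0 for no effect and ±100 for the full control effect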). In a few lines:
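Inhibitors reduce antibody binding to phosphorylated biotin-cJun, lowering AlphaScreen luminescence. Lysates from HepG2 cells pre-activated by IL-1beta plus TNF-alpha supplied JNK3; compounds were titrated.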

The target of test [7] is 3',5'-cyclic-AMP phosphodiesterase 4B (Homo sapiens) (UniProt Q07343). Put plainly: qHTS Assay for Inhibitors of PDE-IV (AID 607; active = well fitted activation curve with a large enough effect in the main read-out, with a control signal flat, not every such curve was filed as active; note: % of control where 0% means no effect). The method in brief: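 HEK293 ACTOne cells with CNG channel (1000/well), endogenous PDE4; membrane potential dye, compounds up to 22.9 uM final. Fluorescence Ex 535/Em 590; RO 20-1724 (100 uM final) as reference.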
Chain of 3',5'-cyclic-AMP phosphodiesterase 4B (Homo sapiens) (Q07343 whole entry, looked up): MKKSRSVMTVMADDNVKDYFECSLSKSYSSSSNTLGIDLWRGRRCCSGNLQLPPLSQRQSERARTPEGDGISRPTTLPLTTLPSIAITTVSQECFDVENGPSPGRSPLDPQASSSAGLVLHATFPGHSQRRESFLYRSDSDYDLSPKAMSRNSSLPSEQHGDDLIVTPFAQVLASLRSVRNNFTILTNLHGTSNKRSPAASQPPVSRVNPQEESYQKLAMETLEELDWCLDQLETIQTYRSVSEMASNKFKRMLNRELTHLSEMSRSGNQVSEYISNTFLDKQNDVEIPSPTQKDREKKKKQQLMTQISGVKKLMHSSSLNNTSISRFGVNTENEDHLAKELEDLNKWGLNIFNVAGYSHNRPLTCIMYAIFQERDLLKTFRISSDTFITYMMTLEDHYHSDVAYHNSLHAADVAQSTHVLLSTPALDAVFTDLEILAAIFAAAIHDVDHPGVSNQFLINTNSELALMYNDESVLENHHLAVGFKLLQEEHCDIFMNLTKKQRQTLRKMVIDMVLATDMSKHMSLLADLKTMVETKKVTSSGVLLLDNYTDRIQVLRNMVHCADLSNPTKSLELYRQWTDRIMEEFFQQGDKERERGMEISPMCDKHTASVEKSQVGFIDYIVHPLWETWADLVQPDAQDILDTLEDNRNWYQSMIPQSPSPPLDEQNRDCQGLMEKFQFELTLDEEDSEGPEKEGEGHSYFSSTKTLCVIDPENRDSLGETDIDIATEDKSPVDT
On the technique in general: In qHTS, concentration-response curves come from the screen itself.

For test [8], the target named is Dual specificity protein kinase CLK4 (Homo sapiens) (UniProt Q9HAZ1). Put plainly: qHTS Assay for Inhibitors of CDC-like Kinase 4 (Kinase-Glo Assay) (AID 1770). Note: nearly all actives have a fitted effect of over 65% in size. Note: potency is the fitted concentration of half-maximal effect. The method in brief: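 Substrate mix (RS peptide 100 uM, ATP 1 uM) dispensed, compound pinned in, then Clk4 added to 25 nM final. Incubated 4.5 h at RT; Kinase-Glo reagent added, luminescence read after 5 min.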
Chain of Dual specificity protein kinase CLK4 (Homo sapiens) (Q9HAZ1 whole entry, looked up): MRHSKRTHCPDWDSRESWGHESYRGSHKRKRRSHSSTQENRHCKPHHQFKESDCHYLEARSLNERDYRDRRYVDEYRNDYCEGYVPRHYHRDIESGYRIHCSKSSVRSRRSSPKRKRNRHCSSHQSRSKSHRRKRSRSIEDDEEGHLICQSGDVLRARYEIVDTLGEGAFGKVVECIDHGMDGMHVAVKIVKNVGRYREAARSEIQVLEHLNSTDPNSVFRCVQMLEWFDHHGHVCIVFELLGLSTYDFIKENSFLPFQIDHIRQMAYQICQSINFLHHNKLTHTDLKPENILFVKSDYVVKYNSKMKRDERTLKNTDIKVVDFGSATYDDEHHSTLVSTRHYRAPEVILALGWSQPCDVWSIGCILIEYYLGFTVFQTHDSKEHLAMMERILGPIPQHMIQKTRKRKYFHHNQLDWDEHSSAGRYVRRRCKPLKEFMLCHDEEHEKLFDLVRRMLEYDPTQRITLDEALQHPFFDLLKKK

For test [9] the target is unchanged. Put plainly: qHTS Assay for Inhibitors of CDC-like Kinase 4 (ADP-FP Assay) (AID 1795).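 Note: recombinant human CLK4 phosphorylating RS repeat peptide at 1 µM ATP; % is set by controls: 0 for no effect and ±100 for the full control effect; nearly all actives have a fitted effect of over 60% in size.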 In a few lines: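 Clk4 6.25 nM; RS peptide 100 uM; ATP 1 uM; 25 mM Tris pH 7.5, 10 mM MgCl2; 1 h reaction. ADP detected via antibody/orange tracer FP displacement; TG003 positive control.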
Test [10] is described as follows: Primary qHTS for small molecule stabilizers of the endoplasmic reticulum resident proteome: Secreted ER Calcium Modulated Protein (SERCaMP) assay (AID 1508630). Note: % is set by controls: 0 for no effect and ±100 for the full control effect. The method in brief: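 GLuc-SERCaMP-expressing SH-SY5Y cells, pretreated 16 h with compound, are challenged with thapsigargin to empty ER calcium stores; after 4 h, coelenterazine is added directly to the medium and luminescence is imaged.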

The target of test [11] is Rap guanine nucleotide exchange factor 3 (Homo sapiens) (UniProt O95398). Put plainly: Confirmatory qHTS for antagonist of cAMP-regulated guanine nucleotide exchange factor 3 (EPAC1) (AID 1645880).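 Note: plate controls were DMSO only for no effect and full effect of the ATA control for full effect; nearly all actives have a fitted effect of over 55% in size.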 In a few lines: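 Nucleotide exchange uses 100 nM EPAC1, 250 nM RAP1B-BODIPY-GDP and 50 uM GDP, with compounds in a concentration-titration series. After 5 min at room temperature, fluorescence (480 nm ex/540 nm em) is read every 5 min for 30 min. Data are normalized to control ATA and DMSO.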
Chain of Rap guanine nucleotide exchange factor 3 (Homo sapiens) (O95398 whole entry, looked up): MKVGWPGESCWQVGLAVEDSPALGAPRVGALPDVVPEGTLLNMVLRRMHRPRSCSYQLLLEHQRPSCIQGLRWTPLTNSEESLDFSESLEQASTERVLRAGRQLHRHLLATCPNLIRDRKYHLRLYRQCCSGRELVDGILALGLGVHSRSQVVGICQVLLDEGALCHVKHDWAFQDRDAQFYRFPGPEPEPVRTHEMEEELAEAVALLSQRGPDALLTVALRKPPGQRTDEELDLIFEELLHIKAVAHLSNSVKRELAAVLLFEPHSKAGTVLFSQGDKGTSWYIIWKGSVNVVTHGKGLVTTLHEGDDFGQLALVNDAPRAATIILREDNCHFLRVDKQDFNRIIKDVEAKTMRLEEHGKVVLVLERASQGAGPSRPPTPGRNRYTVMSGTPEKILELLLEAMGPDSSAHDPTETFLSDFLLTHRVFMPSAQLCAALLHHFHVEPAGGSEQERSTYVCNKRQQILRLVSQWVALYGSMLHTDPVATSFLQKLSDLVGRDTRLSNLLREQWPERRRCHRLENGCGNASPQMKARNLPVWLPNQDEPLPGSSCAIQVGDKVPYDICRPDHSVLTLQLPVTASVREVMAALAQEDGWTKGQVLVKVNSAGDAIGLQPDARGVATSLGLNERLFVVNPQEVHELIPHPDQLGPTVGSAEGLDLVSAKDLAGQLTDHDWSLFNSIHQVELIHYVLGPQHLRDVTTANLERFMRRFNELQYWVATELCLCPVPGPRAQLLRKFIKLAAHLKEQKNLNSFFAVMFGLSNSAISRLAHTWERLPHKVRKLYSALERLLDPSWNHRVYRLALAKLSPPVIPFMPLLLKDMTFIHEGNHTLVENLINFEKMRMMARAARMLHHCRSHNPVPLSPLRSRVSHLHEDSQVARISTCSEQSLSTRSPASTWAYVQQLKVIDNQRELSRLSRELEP

For test [12] the target is unchanged. Put plainly: Confirmatory qHTS for agonist of cAMP-regulated guanine nucleotide exchange factor 3 (EPAC1) (AID 1645881).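 Note: EPAC1 catalysed release of BODIPY-GDP from Rap1B seen as fluorescence loss; 100% = effect of cAMP agonist control; nearly all actives have a fitted effect of over 75% in size.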
Test [13] addresses Rap guanine nucleotide exchange factor 4 (Homo sapiens) (UniProt Q8WZA2). The test can be described thus: Confirmatory qHTS for agonist of cAMP-regulated guanine nucleotide exchange factor 4 (EPAC2) (AID 1645884).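 Note: nucleotide exchange releases bodipy-GDP from Rap1 and this lowers its fluorescence; % is set by controls: 0 for no effect and ±100 for the full control effect; nearly all actives have a fitted effect of over 65% in size.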
For test [14] the target is unchanged. Put plainly: Confirmatory qHTS for antagonist of cAMP-regulated guanine nucleotide exchange factor 4 (EPAC2) (AID 1645885). Note: nearly all actives have a fitted effect of over 25% in size. Note: potency is the fitted concentration of half-maximal effect.
Test [15] is described as follows: qHTS Assay for Lipid Storage Modulators (AID 1519; calls by dose curve). Conditions: Drosophila S3 cells, BODIPY lipid droplet/cell ratio, laser cytometry, cells loaded with oleic acid; for activity change, negative = inhibition: at 57.5 µM (top of the series). The method in brief: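 Cells seeded at 5,000 per well were treated with compounds over a concentration series and loaded with oleic acid (400 uM, as added). Lipid droplet fluorescence (488 nm excitation, 500-530 nm channel) was read by laser-scanning cytometry and normalized to 20 uM Triacsin C.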

The target in test [16] is Glucocorticoid receptor (Homo sapiens) (UniProt P04150). Put plainly: GR-GFP Redistribution (AID 450;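 active = compounds whose dose series gives a full or clear partial fitted curve of increased nuclear translocation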; note: potency is the fitted concentration of half-maximal effect). Conditions: U2OS GR-GFP nuclear translocation, laser cytometry, 2 h.
The target in test [17] is Ubiquitin carboxyl-terminal hydrolase 1 (Homo sapiens) (UniProt O94782). The test can be described thus: Inhibitors of USP1/UAF1: Pilot qHTS (AID 504865). Note: nearly all actives have a fitted effect of over 35% in size. Note: potency is the fitted concentration of half-maximal effect. In a few lines:
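In 50mM HEPES pH 7.8 containing 0.5mM EDTA, 1mM TCEP, 0.1 mg/ml BSA and 0.01% Tween-20, 1nM USP1/UAF1 is exposed to compound for 15 min, then Ub-Rho (150nM final) is added and fluorescence is read over time.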

Test [18] addresses Cytochrome P450 1A2 (Homo sapiens) (UniProt P05177). The test can be described thus: p450-cyp1a2 (AID 410; calls by dose curve; note: potency is the fitted concentration of half-maximal effect). The method in brief:
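20nM CYP1A2 with 100uM Luciferin-ME (at Km) in 100mM KPO4; compound preincubated 10 min, NADPH regeneration added, 60 min at room temperature. Luciferin quantified by luminescence after detection reagent; normalized to 57 uM furafylline.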

Test [19] deals with Cytochrome P450 3A4 (Homo sapiens) (UniProt P08684). Put plainly: qHTS Assay for Activators of Cytochrome P450 3A4 (AID 885). Note: nearly all actives have a fitted effect of over 65% in size. The method in brief:
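Human CYP3A4 (20 nM) with Luciferin-PPXE at 25 uM (its KM) in 200 mM KPO4; 10 min compound preincubation, then NADPH regeneration and 60 min reaction at RT. Luciferin read by luminescence; normalized to 57 uM ketoconazole full inhibition.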

[20] abbreviates: measured here: cell count channel max response.
The mark [21] stands for this setting: measured here: lipid channel max response.

Molecules are shown by their SMILES. Inconclusive results are not listed. Activity calls are given as the source filed them. Unless noted, calls come from the whole dose curve; as a rule, active = well fitted curve in the direction sought with a large enough effect; inconclusive = small, poorly fitted or top-dose-only effect, or another doubt; inactive = no such curve, though single readings can be large; an effect the other way counts as inactive or inconclusive.

Chain of Lysosomal acid glucosylceramidase (Homo sapiens) (P04062 whole entry, looked up): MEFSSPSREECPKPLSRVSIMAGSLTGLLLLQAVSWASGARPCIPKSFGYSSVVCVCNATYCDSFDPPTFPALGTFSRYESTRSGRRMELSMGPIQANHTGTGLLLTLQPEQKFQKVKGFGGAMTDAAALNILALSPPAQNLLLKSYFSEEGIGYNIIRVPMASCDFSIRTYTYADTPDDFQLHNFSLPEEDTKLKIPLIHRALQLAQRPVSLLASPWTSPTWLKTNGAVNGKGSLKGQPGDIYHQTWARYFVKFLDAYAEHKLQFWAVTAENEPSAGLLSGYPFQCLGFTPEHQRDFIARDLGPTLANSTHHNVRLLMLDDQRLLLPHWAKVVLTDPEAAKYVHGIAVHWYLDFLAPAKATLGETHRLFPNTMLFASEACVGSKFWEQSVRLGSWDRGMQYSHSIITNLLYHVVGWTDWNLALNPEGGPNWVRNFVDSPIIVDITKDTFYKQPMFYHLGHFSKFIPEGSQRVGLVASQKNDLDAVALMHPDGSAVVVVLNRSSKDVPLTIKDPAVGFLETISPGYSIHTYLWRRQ
Chain of Rap guanine nucleotide exchange factor 4 (Homo sapiens) (Q8WZA2 whole entry, looked up): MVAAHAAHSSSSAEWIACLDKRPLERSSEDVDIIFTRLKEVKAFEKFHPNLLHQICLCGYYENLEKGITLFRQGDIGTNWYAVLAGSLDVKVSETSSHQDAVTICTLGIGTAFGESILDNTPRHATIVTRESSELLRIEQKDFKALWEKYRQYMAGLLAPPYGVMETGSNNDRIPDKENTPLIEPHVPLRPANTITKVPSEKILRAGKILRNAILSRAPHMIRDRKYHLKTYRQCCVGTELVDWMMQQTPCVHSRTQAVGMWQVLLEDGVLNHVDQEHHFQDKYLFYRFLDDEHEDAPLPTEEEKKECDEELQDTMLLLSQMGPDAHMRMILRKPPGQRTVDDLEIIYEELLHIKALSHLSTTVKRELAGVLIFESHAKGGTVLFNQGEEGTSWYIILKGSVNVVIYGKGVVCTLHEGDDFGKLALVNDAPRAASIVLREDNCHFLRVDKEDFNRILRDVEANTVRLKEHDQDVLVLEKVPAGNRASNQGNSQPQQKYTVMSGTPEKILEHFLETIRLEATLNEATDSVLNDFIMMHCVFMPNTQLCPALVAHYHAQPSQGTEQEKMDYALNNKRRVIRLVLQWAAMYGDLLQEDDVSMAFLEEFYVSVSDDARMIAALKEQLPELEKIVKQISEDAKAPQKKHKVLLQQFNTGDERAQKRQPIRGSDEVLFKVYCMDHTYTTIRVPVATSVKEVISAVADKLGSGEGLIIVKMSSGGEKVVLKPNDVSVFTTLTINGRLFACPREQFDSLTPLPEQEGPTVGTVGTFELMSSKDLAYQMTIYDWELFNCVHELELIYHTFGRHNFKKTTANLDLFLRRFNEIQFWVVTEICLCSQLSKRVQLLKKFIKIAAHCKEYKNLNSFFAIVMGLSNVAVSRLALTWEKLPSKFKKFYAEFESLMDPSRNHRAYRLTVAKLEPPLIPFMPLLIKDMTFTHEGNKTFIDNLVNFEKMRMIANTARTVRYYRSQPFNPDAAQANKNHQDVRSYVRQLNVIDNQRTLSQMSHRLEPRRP
Chain of Ubiquitin carboxyl-terminal hydrolase 1 (Homo sapiens) (O94782 whole entry, looked up): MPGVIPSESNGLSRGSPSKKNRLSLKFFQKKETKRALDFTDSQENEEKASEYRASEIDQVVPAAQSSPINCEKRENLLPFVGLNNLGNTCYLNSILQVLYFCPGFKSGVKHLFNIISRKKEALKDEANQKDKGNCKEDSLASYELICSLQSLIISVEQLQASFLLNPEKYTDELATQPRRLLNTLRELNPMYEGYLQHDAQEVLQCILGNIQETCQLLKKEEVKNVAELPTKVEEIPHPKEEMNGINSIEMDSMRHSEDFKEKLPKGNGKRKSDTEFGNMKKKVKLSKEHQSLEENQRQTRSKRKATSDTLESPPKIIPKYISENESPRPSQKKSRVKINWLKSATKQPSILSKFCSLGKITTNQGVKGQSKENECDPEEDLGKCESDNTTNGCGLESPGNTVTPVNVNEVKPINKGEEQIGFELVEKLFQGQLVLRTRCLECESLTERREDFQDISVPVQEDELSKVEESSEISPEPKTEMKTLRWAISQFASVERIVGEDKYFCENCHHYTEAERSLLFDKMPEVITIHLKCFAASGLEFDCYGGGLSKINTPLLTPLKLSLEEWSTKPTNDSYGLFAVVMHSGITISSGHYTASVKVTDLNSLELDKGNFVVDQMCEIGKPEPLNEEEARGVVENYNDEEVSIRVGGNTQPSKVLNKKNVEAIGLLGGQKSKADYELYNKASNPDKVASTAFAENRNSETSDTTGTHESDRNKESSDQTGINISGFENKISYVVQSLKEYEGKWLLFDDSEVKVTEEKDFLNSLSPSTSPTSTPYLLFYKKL
Chain of Cytochrome P450 1A2 (Homo sapiens) (P05177 whole entry, looked up): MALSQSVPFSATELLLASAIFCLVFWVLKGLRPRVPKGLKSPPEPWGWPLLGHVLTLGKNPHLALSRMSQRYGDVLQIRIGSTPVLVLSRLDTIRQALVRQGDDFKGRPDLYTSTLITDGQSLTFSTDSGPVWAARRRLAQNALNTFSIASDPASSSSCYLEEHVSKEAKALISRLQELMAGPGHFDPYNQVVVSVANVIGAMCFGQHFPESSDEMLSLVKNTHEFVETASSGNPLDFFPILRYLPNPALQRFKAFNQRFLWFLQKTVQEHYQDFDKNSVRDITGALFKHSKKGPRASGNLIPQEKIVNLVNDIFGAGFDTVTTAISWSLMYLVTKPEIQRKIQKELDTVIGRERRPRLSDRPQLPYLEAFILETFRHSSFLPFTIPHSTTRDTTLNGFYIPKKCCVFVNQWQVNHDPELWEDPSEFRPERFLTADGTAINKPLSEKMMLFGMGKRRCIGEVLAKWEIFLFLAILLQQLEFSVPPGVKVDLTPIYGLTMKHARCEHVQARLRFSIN

With `N#CCCn1c(=O)c(-c2cccs2)nc2cnc(N3CCOCC3)nc21`, the Potency in [1] was > 11.4 µM (inactive); in test [5], > 46 µM (inactive). The activity change, negative = inhibition in test [2] is 3.31% (inactive); in test [3], -28.6% (inactive). In addition, in test [4], the activity, negative = inhibition is 17.9% (inactive). Further, the Potency entry in [6], in [7], in test [8], in test [9], in test [11] and in test [12] was “inactive” throughout. In addition, the Potency result in test [13] and in test [14] was “inactive” each time. Besides, in test [10], the outcome was inactive.
For the compound `Cc1noc(C)c1C(=O)N1CCC2(CC1)CN(c1ccccn1)C2`, the activity change, negative = inhibition in [2] was 23.5% (inactive); in [15], 4.72% (inactive). Besides, the activity, negative = inhibition in [4] is 3.57% (inactive). In [5], the Potency was > 46 µM (inactive). The Potency result in test [6] and in [7] was “inactive” throughout. Further, the max response in [15] (setting [20]) turned out to be 6.89%; in [15] (setting [21]), 15.4%. Besides, in test [10], the outcome was inactive.
Take `COc1cccc(-c2ccc3ncnc(NCc4ccccc4OC)c3c2)c1`: the Potency in test [16] and in test [5] was > 46 µM (inactive) in each case. The Potency result in test [6], in test [7] and in test [17] was “inactive” throughout. The activity change, negative = inhibition in test [15] is 5.94% (inactive). Also, the values for the max response in [15] (setting [20]) and in test [15] (setting [21]) were -19.3% and -13.1%, respectively. Further, the outcome in test [10] was inactive.
Consider `COc1ccc(CNc2cc(-c3ccccc3C)ncn2)c(OC)c1`, for which the Potency in test [1] is > 11.4 µM (inactive); in test [16] it was > 46 µM (inactive); in test [5] it was > 46 µM (inactive). For the same compound, in [3], the activity change, negative = inhibition was -16.6% (inactive). Besides, in test [4], the activity, negative = inhibition is -12.7% (inactive). For the same compound, the Potency entry in [6], in test [8], in [9], in test [11], in test [12] and in test [13] was “inactive” throughout. Besides, the Potency entry in test [14] was “inactive”. The result in test [10] was inactive.
As to `CN(C)c1ncc2nc(CCc3ccccc3)c(=O)n(Cc3ccc(F)cc3)c2n1`, the Potency in [1] was > 11.4 µM (inactive); in test [18], 10 µM (active); in test [16], > 9.22 µM (inactive); in test [5], > 46 µM (inactive). Further, the activity change, negative = inhibition is 8.4% (inactive) in test [2] and -4.39% (inactive) in test [3]. The activity, negative = inhibition in test [4] was 13.2% (inactive). For the same compound, the Potency entry in test [7], in test [19], in test [11], in [12], in test [13] and in test [14] was “inactive” throughout. In addition, the result in test [10] was inactive.
As to `O=C1C=C(O)c2ccccc2C1=O`, the Potency entry in [19] was “inactive”. For the same compound, in test [15], the activity change, negative = inhibition was -2.81% (inactive). Moreover, the max response is -0.646% in test [15] (setting [20]) and -2.25% in test [15] (setting [21]). In [17], the Potency is 50.1 µM (active). Besides, the outcome in [10] was inactive.
With `CCCCCCCCCCCCCC(=O)O[C@H](CC(=O)O)C[N+](C)(C)C`, the Potency result in test [18], in test [6] and in test [7] was “inactive” each time. Also, the Potency in test [16] is > 46 µM (inactive); in test [5], > 46 µM (inactive); in [17], 79.4 µM (active). Besides, the activity change, negative = inhibition in [15] was 3.49% (inactive). In addition, the max response in test [15] (setting [20]) is -5.36%; in test [15] (setting [21]), -2.97%. Besides, the result in test [10] was inactive.
As to `Cc1ccccc1-c1nc(N(C)Cc2ccco2)c2ccccc2n1`, the Potency in test [1] was > 11.4 µM (inactive); in test [18], 1.58 µM (active); in test [16] it was > 46 µM (inactive); in test [5], > 46 µM (inactive); in test [8], 20 µM (active); in [17], 28.2 µM (active). Further, the Potency in [14] was 35 µM (active). Moreover, the activity change, negative = inhibition in test [2] is 13.9% (inactive); in test [3] it was -24% (inactive). For the same compound, the activity, negative = inhibition in [4] is -5.08% (inactive). The Potency result in [6], in [19], in test [9], in test [11], in [12] and in [13] was “inactive” throughout. Moreover, in test [10], the result was inactive.

The values are drawn from PubChem BioAssay (NCATS).
